The list is not random: actives were taken first. Their share in the collection is about 5.5%.
Six1-Eya2 inh – blocks human Six1 binding to Eya2; Q15475+O00167; AlphaScreen GST-Six1/His-Eya2 binding, biochemical; hits give low values; activity change, % (test concentration not listed); hit rate 0.56% among 360,000; AID 651725; in the data active = activity change below about -65%; inconclusive = mostly about -30% to -63%; also: % is scaled to controls: 0 for no effect and ±100 for the full control effect
Target sequence (O00167 whole entry, looked up): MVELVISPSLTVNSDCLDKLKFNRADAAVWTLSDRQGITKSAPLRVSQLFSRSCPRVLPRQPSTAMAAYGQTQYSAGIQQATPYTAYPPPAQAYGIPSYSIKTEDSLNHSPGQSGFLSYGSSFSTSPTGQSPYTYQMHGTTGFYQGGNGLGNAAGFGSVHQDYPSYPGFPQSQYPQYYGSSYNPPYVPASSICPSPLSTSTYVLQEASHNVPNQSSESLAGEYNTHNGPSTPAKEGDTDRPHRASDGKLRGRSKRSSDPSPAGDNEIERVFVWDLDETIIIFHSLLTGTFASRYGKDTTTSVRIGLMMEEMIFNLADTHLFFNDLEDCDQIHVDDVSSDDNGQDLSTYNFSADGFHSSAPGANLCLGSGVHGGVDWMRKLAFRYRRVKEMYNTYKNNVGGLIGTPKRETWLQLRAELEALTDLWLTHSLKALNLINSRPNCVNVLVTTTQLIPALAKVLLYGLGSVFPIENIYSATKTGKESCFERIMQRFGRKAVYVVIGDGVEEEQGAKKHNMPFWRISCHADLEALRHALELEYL
Target sequence (Q15475 whole entry, looked up): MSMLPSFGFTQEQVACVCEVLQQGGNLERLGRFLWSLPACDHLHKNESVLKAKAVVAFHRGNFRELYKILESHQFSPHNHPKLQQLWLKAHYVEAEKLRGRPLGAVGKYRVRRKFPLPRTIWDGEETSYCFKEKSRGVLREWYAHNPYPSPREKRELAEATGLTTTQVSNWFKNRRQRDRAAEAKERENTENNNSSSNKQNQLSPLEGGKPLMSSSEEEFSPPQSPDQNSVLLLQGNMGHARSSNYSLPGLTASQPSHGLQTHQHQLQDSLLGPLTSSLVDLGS
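AlphaScreen luminescence read after one hour at 37 °C in darkness. Pin-transferred compounds met GST-Six1 and His-Eya2 protein (5X stock 250 nM/500 nM) plus glutathione donor and Ni-chelate acceptor beads (5X, 50 ug/mL).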
Gal4-VP16 FLuc – Gal4-VP16 reporter inhibition counter-screen | Drosophila S2 Gal4-VP16 UAS-luciferase, luminescence, 20 h | Potency, µM (titrated, usually from 53.6 µM), for the others: at the top dose activity, negative = inhibition, hits mostly inhibitors | hit rate 3.5% among 310,000 | AID 2546;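 also: Gal4-VP16 expression switched on by copper sulfate through the metallothionein promoter; potency is read from the fitted curve at half-maximal effect; % is scaled to controls: 0 for no effect and ±100 for the full control effect; nearly all actives have a fitted effect of over 50% in size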
MBNL1 CUG block – blocks human MBNL1 binding to CUG repeat RNA | TR-FRET MBNL1-His/biotin-(CUG)12 binding, 665/545 ratio | Potency, µM (series often up to 57.5 µM), for inactives: at the highest dose activity change, negative = inhibition, usual class: inhibitors | hit rate 0.036% among 280,000 | AID 2675; active = well fitted inhibition curve with a large enough effect in the signal ratio, with a control signal flat, not every such curve was filed as active; inconclusive = small, poorly fitted or top-dose-only effect, or effect the other way, or a change in a side signal; inactive = no such curve, though single readings can be large or run the other way; the % refers to the signal ratio; also: potency is read from the fitted curve at half-maximal effect; % is scaled to controls: 0 for no effect and ±100 for the full control effect
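His-tagged MBNL1 binding to biotinylated (CUG)12 RNA was measured by TR-FRET using terbium anti-His antibody (0.055 ng/ul final) and streptavidin-XL665 (5 nM final). Compounds were titrated 92 nM to 58 uM; 60 min at room temperature.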
RORg inh – blocks mouse ROR gamma transcriptional activity; AID 2551; Drosophila S2 Gal4-RORgamma UAS-luciferase reporter, 20 h; Potency, µM (series often up to 53.6 µM), inactives show at the highest dose activity change, negative = inhibition, hits mostly inhibitors; hit rate 5.4% among 310,000; P51450; also: potency is read from the fitted curve at half-maximal effect; % is scaled to controls: 0 for no effect and ±100 for the full control effect; nearly all actives have a fitted effect of over 60% in size
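Luciferase reporter read in Schneider cells carrying Gal4-RORγ (mouse) and UAS-Photinus luciferase; cells given compound 1 h before 700 uM copper sulfate induction, then incubated 20 h at ambient temperature.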
CBFb RUNX1 block – blocks binding between human CBF-beta and RUNX1 | Potency, µM (titrated, usually from 59.8 µM), inactives show top-dose activity, negative = inhibition, actives largely listed as inhibitors | Q01196+Q13951 | 230,000 tested, under 10 active | AlphaScreen CBFb-His/RUNX1-biotin binding, biochemical; also: % of control where 0% means no effect
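Bead-based AlphaScreen assay; binding partners His-tagged CBF-beta and biotinylated RUNX1 at 30 nM each. Compound exposure 15 min after a 20-min protein preincubation; bead step 90 min; all steps at room temperature.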
CtBP-E1A inh – CtBP/E1A binding inhibition; AlphaScreen GST-E1A/His-CtBP binding, 1536-well; hits give low values; hit rate 0.49% among 340,000; activity change, % (concentration not given with the values); in the data active = activity change below about -65%; inconclusive = mostly about -30% to -63%; also: % is scaled to controls: 0 for no effect and ±100 for the full control effect
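Homogeneous bead-based format: GST-tagged E1A captured on glutathione donor beads, His-tagged CtBP on nickel acceptor beads; compounds precede bead addition by 2 h at 37 °C.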
An asterisk follows results filed as active; [ ] = dose if it differs, or a comment. Unless noted, calls follow the shape of the dose curve; as a rule, active = well fitted curve in the direction sought with a large enough effect; inconclusive = small, poorly fitted or top-dose-only effect, or another doubt; inactive = no such curve, though single readings can be large; an effect the other way counts as inactive or inconclusive.

Results for CC(=O)N1CC[C@@H]2CC(=O)C[C@@H](C)[C@@H]21 ?
Gal4-VP16 FLuc: -3%[96.6 µM]; RORg inh: 4%[96.6 µM]; CBFb RUNX1 block: -5%[136 µM]

Results for COc1ccc(-n2nc(C(=O)NCC(=O)NCCCN3CC(C)CC(C)C3)c3ccccc3c2=O)cc1OC (configuration not stated) ?
Six1-Eya2 inh: -2; Gal4-VP16 FLuc: -2%; MBNL1 CUG block: inconclusive; RORg inh: -17%; CtBP-E1A inh: 2

What do the screens show for `CC(=O)NCCNc1ncnc2ccc(-c3cccc(NS(C)(=O)=O)c3)cc12`?
Gal4-VP16 FLuc: -5%; RORg inh: 23%

What do the screens show for `Cc1ccc(-n2cc(CN3CCC(CO)(Cc4cccc(C(F)(F)F)c4)CC3)cn2)cc1`?
Six1-Eya2 inh: 2; Gal4-VP16 FLuc: inconclusive; MBNL1 CUG block: -3%; RORg inh: 18µM*; CBFb RUNX1 block: 13%; CtBP-E1A inh: -14

How did O=[N+]([O-])c1ccc2c(c1Nc1ccccc1Cl)=NC1(CCCCC1)N=2 do in these assays?
Six1-Eya2 inh: -6; Gal4-VP16 FLuc: 3%; MBNL1 CUG block: 10%; RORg inh: -11%; CBFb RUNX1 block: -2%; CtBP-E1A inh: 0

Results for COc1ccc(-n2nc(C(=O)NCC(=O)NCCCN3CCN(C)CC3)c3ccccc3c2=O)cc1 ?
Six1-Eya2 inh: -18; Gal4-VP16 FLuc: -1%; MBNL1 CUG block: inconclusive; RORg inh: -17%; CtBP-E1A inh: -9

Results for C=CCNC(=S)N(Cc1ccccc1)Cc1ccccc1 ?
Six1-Eya2 inh: 7; Gal4-VP16 FLuc: -12%; MBNL1 CUG block: -8%; RORg inh: inconclusive; CBFb RUNX1 block: 20%; CtBP-E1A inh: 24

How did COc1ccccc1-c1nc2cc(Cl)ccc2c(=O)n1O do in these assays?
Six1-Eya2 inh: -3; Gal4-VP16 FLuc: 2.5µM*; MBNL1 CUG block: -5%; RORg inh: inconclusive; CtBP-E1A inh: -9

How did Cc1cc(C)cc(N(CC(=O)NC2CCCC2)C(=O)CNC(=O)c2cccs2)c1 do in these assays?
Six1-Eya2 inh: 30; Gal4-VP16 FLuc: 2%; MBNL1 CUG block: -5%; RORg inh: -11%; CtBP-E1A inh: 19

What do the screens show for `FC(F)(F)c1ccccc1NC(=S)N1CCc2ccccc2C1`?
Six1-Eya2 inh: 4; Gal4-VP16 FLuc: inconclusive; MBNL1 CUG block: -1%; RORg inh: 16µM*; CBFb RUNX1 block: 16%

What do the screens show for `CCC1=NN2C(=N)/C(=C\c3ccc(OCc4cc(=O)n5nc(CC)sc5n4)c(OC)c3)C(=O)N=C2S1`?
Six1-Eya2 inh: -25; Gal4-VP16 FLuc: 22%; MBNL1 CUG block: 0%; RORg inh: 2%; CBFb RUNX1 block: 6%; CtBP-E1A inh: inconclusive

What do the screens show for `CC1=NCCN1S(=O)(=O)c1ccccc1[N+](=O)[O-]`?
Six1-Eya2 inh: -93*; Gal4-VP16 FLuc: -4%; MBNL1 CUG block: 15%; RORg inh: 2%; CBFb RUNX1 block: 1%

Results for CCCC1=NN(C(=O)C(=O)Nc2ccc(Br)cc2)C(O)(C(F)(F)F)C1 (configuration not stated) ?
Six1-Eya2 inh: 0; Gal4-VP16 FLuc: 5µM*; MBNL1 CUG block: -18%; RORg inh: 0.79µM*; CBFb RUNX1 block: 1%; CtBP-E1A inh: -2

Results for Cc1ccc2nsnc2c1NC(=O)c1ccc([N+](=O)[O-])cc1 ?
Six1-Eya2 inh: 21; Gal4-VP16 FLuc: inconclusive; MBNL1 CUG block: inconclusive; RORg inh: 7.9µM*; CBFb RUNX1 block: -2%; CtBP-E1A inh: -14

How did CCOc1cc(/C=C/c2ccc3cccc([N+](=O)[O-])c3n2)ccc1O do in these assays?
Six1-Eya2 inh: inconclusive; Gal4-VP16 FLuc: -2%; MBNL1 CUG block: 25%; RORg inh: 22%; CBFb RUNX1 block: -5%; CtBP-E1A inh: inconclusive

How did Cc1cc(C)n(-c2nc(SCC(=O)O)c3c4c(sc3n2)CCCC4)n1 do in these assays?
Gal4-VP16 FLuc: -7%; MBNL1 CUG block: -16%; RORg inh: inconclusive; CBFb RUNX1 block: 4%

Results for COc1ccc2c(c1[N+](=O)[O-])CCC/C2=N/OC(=O)c1cccc2ccccc12 ?
Six1-Eya2 inh: -5; Gal4-VP16 FLuc: 14µM*; MBNL1 CUG block: 8%; RORg inh: -23%; CBFb RUNX1 block: 4%; CtBP-E1A inh: -2

How did CCCS(=O)(=O)NC(=O)C1(C)CCN(C(=O)c2cc(C)on2)C1 (configuration not stated) do in these assays?
Six1-Eya2 inh: 9; CtBP-E1A inh: 4

Results for CCCCCC1=C2CNC(CC(C)C)(C(=O)OC)C=C2C(C)C1=O (configuration not stated) ?
Gal4-VP16 FLuc: -21%; RORg inh: 3%; CBFb RUNX1 block: 15%

Results for Cc1ccccc1C(=O)NC(=S)N(CCO)Cc1ccccc1 ?
Six1-Eya2 inh: -3; Gal4-VP16 FLuc: 2.8µM*; MBNL1 CUG block: 1%; RORg inh: 2µM*; CtBP-E1A inh: 9

What do the screens show for `CCc1ccc(NC(=S)N2CCC(NC(=O)c3ccccc3OC)CC2)cc1`?
Six1-Eya2 inh: -5; Gal4-VP16 FLuc: -8%; MBNL1 CUG block: -8%; RORg inh: 10µM*; CtBP-E1A inh: 5

How did OCCNCCCOc1cccc(Cl)c1Cl do in these assays?
Gal4-VP16 FLuc: 0%; RORg inh: -12%; CBFb RUNX1 block: 17%[21.7 µM]

How did COC(=O)c1ccc(NC(=S)NC(=O)c2c(-c3ccccc3)noc2C)cc1 do in these assays?
Six1-Eya2 inh: -3; Gal4-VP16 FLuc: inconclusive; MBNL1 CUG block: -11%; RORg inh: 7.1µM*; CBFb RUNX1 block: 10%; CtBP-E1A inh: -1

Results for COc1ccccc1CNS(=O)(=O)c1cc(-c2cc(C)no2)ccc1C(C)C ?
Six1-Eya2 inh: 3; Gal4-VP16 FLuc: -1%; MBNL1 CUG block: 2%; RORg inh: 11%; CtBP-E1A inh: 7

How did O=C(/C=C/c1cccnc1)/C=C/c1cccnc1 do in these assays?
Six1-Eya2 inh: -2; Gal4-VP16 FLuc: 5µM*; MBNL1 CUG block: -5%; RORg inh: 5µM*; CBFb RUNX1 block: 1%; CtBP-E1A inh: 5

How did Cc1ccc(C(C[N+](=O)[O-])c2c(-c3ccccc3O)[nH][nH]c2=O)cc1 (configuration not stated) do in these assays?
Six1-Eya2 inh: -14; Gal4-VP16 FLuc: 11µM*; MBNL1 CUG block: -4%; RORg inh: 5µM*; CBFb RUNX1 block: 7%; CtBP-E1A inh: -11

How did Cc1nn2c(NCCN(C)C)c3c(nc2c1-c1ccccc1)CCCC3 do in these assays?
Six1-Eya2 inh: -13; Gal4-VP16 FLuc: 0.45µM*; MBNL1 CUG block: -7%; RORg inh: inconclusive; CBFb RUNX1 block: -5%; CtBP-E1A inh: -15

Screening data: PubChem BioAssay, National Center for Advancing Translational Sciences (NCATS)
